Experiment [1] can be described thus: sensitizers of A549 cells to miR-34 induction, primary screen, imaging, A549 dox-inducible miR-34, nuclei and caspase counts (AID 1347080). The following applies: A549 miR-34 inducible, Hoechst nuclei count, 48 h.
Experiment [2] in a line: phospholipid biosynthesis inhibitors in animal cells, primary screen, cell-based, LOPAC library, screen 4 (AID 1347384; call rule not given here). Conditions: phospholipid biosynthesis inhibition screen, at 10 µM.
The nature of experiment [3]: survival rescue of mitochondrial mutant cells in low glucose, primary screen, MELAS cybrids, Rieske KO mouse fibroblasts, CellTiter-Glo (AID 1508586;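 active means mean z-score across replicates of 1.96 or higher in either the MELAS or the Rieske mutant cell line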;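 further: z relative to plate mean and SD of compound and empty wells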).
A short description of experiment [4]: viability rescue of complex I mutant cybrids, primary screen, cell-based, galactose medium, ATP luminescence (AID 1645843;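 active means z-score of at least 1.8 in each of two replicates, scored against plate mean and spread of sample wells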;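 further: positive z means more ATP and so rescue of galactose-driven cybrid death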). The following applies: complex I mutant cybrid cells, 72 h, stronger effect = higher value.
Experiment [5] addresses NAD(+) hydrolase SARM1 (Homo sapiens) (UniProt Q6SZW1). Briefly: SARM1 TIR NADase inhibitors, cell lysate, NAD-Glo luminescence (AID 1508614;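 active means compound whose remaining NAD level is above about 45 nM, limit read from the data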). The following applies: SAM-TIR HEK293T lysate NADase, at 1 µM, stronger effect = higher value.
Experiment [6] concerns the target Mitogen-activated protein kinase 7 (Homo sapiens) (UniProt Q13164). The experiment can be described thus: ERK5 transactivation activators in reporter cells, primary screen, cell-based, HTS (AID 1508626;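 active means luciferase signal above three times the same-plate solvent-only control wells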;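 further: luciferase driven by Gal4-ERK5 fusion binding five Gal4 sites before minimal TATA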). Conditions: HeLa Gal4-ERK5 transactivation, 18 h, at 5 µM, stronger effect = higher value.
The nature of experiment [7]: LFS_MB_P medulloblastoma growth inhibition, cell-based, chromothripsis tumors, cisplatin or BGB combos (AID 1671449; in the data active means inhibition above about 80%;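 further: cells exposed for 96 hours; 0% = vehicle DMSO and 100% = killing by high DMSO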). Conditions: LFS_MB_P medulloblastoma cells.
The nature of experiment [8]: HDN33 neuroblastoma growth inhibition, cell-based, chromothripsis tumors, cisplatin or BGB combos (AID 1671450; in the data active means inhibition above about 80%;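 further: cells exposed to compound for four days; 0% = vehicle DMSO and 100% = cell killing by high DMSO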). Conditions: HDN33 neuroblastoma cells, stronger effect = higher value.
The nature of experiment [9]: ICB984 medulloblastoma cell growth inhibition, synergistic combos for chromothripsis tumors, cisplatin or BGB combos (AID 1671451; call rule not given here;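 further: cells exposed for 96 hours before readout; 0% = vehicle DMSO and 100% = killing by high DMSO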). The following applies: ICB984 medulloblastoma cells, drug combinations, stronger effect = higher value.
A short description of experiment [10]: LFS_MB_1R medulloblastoma cell growth inhibition, synergistic combos for chromothripsis tumors, cisplatin or BGB combos (AID 1671452; in the data active means inhibition above about 80%;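 further: cells exposed for 96 hours before readout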). The following applies: LFS_MB_1R medulloblastoma cells, stronger effect = higher value.
Experiment [11] is described as follows: HTB85 osteosarcoma cell growth inhibition, synergistic combos for chromothripsis tumors, BGB or cisplatin IC20 combos (AID 1671453; in the data active means inhibition above about 80%;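 further: cells exposed for 96 hours before readout; 0% = vehicle DMSO and 100% = high DMSO killing control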). The following applies: HTB85 osteosarcoma cells, drug combinations, stronger effect = higher value.
The nature of experiment [12]: CRL2098 osteosarcoma cell growth inhibition, synergistic combos for chromothripsis tumors, BGB or cisplatin IC20 combos (AID 1671454; in the data active means inhibition above about 80%;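 further: cells exposed for 96 h before readout; 0% = vehicle DMSO and 100% = killing by high DMSO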). Conditions: CRL2098 osteosarcoma cells, drug combinations, stronger effect = higher value.
Experiment [13] can be described thus: HD-MB03 medulloblastoma cell growth inhibition, synergistic combos for chromothripsis tumors, BGB or cisplatin IC20 combos (AID 1671455; in the data active means inhibition above about 83%;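 further: 0% = vehicle DMSO and 100% = high DMSO as cytotoxic control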). The following applies: HD-MB03 medulloblastoma cells, stronger effect = higher value.
The mark [14] stands for this setting: stronger effect = lower value, cell number ratio, induced over uninduced.
The mark [15] stands for this setting: measured here: relative caspase fold change +Dox/-Dox.
The mark [16] stands for this setting: measured here: total cells with miR-34 induction, stronger effect = lower value.
The mark [17] stands for this setting: measured here: total cells without miR-34 induction.
Setting [18] is: MELAS cybrid survival, CellTiter-Glo 48 h, stronger effect = higher value.
Setting [19] is: Rieske KO mouse fibroblast survival, CellTiter-Glo 72 h.
Where [20] appears, read: measured here: combination with BGB IC40, at 0.05 µM.

Values joined by “and” are separate entries in the source; they are usually repeats but may differ in a detail not shown here. Equal entries are not always repeated. Active and inactive are the calls of the source.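 How the source made its calls, unless noted: active means compounds whose cell count with miR-34 switched on is under 0.7 times the count with it off; inactive means the rest.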

By inhibition is commonly meant the drop in the measured response relative to a control, in per cent.

Mitogen-activated protein kinase 7 (Homo sapiens), sequence (Q13164 whole entry, looked up, the tested form may be a part): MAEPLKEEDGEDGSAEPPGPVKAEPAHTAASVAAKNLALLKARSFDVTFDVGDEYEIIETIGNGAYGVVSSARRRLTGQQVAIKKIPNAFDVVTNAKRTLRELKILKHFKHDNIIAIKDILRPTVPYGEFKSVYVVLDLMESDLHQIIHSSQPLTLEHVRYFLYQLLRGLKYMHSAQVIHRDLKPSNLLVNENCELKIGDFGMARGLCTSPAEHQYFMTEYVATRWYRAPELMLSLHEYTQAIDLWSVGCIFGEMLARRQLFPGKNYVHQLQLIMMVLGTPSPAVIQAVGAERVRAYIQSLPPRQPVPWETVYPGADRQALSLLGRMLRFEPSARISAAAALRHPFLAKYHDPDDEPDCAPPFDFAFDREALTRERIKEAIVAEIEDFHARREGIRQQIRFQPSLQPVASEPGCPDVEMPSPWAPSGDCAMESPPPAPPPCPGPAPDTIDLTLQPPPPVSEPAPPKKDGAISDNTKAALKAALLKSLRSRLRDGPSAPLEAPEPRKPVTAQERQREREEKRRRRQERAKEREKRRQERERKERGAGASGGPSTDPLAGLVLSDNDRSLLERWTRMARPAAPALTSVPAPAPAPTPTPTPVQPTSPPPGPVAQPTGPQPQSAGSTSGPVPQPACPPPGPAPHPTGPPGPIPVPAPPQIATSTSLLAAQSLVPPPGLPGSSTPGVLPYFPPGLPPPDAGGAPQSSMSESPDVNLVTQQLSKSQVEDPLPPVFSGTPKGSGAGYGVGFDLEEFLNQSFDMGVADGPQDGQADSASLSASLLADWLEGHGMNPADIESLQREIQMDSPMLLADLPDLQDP
NAD(+) hydrolase SARM1 (Homo sapiens), sequence (Q6SZW1 whole entry, looked up, the tested form may be a part): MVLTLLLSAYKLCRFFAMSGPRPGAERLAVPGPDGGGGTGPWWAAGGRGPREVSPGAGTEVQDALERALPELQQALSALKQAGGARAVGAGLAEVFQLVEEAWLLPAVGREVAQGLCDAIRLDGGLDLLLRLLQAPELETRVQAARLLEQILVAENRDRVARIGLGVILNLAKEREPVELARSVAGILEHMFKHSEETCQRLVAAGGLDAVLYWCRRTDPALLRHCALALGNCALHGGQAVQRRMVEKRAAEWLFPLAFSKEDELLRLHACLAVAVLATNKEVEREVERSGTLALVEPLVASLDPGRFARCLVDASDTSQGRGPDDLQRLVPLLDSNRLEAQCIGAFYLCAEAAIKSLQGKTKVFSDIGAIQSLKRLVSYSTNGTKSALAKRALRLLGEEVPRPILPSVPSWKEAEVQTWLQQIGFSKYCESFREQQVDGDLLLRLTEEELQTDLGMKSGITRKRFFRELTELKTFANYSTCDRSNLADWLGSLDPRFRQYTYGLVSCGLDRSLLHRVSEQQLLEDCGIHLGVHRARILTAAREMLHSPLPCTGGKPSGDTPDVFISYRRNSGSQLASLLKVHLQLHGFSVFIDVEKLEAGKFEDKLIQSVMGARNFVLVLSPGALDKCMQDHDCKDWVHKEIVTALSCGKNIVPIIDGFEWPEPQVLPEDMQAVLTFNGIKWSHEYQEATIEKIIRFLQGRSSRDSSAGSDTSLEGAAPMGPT

For `CCN1CCC[C@H]1CNC(=O)c1c(O)c(Cl)cc(Cl)c1OC`, the fold change in [1] (setting [14]) was 1 (inactive) and 0.9 (inactive) and 0.875 (inactive); in [1] (setting [15]) it was 1.23 and 0.728 and 0.77. In addition, the cell count in experiment [1] (setting [16]) was 9930 and 9080 and 9820; in [1] (setting [17]), 9900 and 10100 and 11200. In addition, the result in experiment [2] was inactive. Also, the z-score in [3] (setting [18]) was -0.782 (inactive) and -0.532 (inactive); in experiment [3] (setting [19]), -0.0598 and -0.803; in [4], 0.525 (inactive) and -0.165 (inactive) and 0.41 (inactive).

On to `Cc1c(O)cccc1C(=O)N[C@@H](CSc1ccccc1)[C@H](O)CN1C[C@H]2CCCC[C@H]2C[C@H]1C(=O)NC(C)(C)C`, for which the fold change is 0.973 (inactive) and 1.07 (inactive) in [1] (setting [14]); 1.56 and 1.1 in experiment [1] (setting [15]). Further, the cell count was 1740 and 4590 in [1] (setting [16]); 1780 and 4280 in experiment [1] (setting [17]). Also, the result in [2] was inactive. The z-score in experiment [3] (setting [18]) was -0.847 (inactive) and 0.17; in experiment [3] (setting [19]), 0.453 and 2.01; in [4] it was -1.03 (inactive) and -1.48 (inactive).

As for `CN1[C@@H]2CC[C@H]1CC(OC(=O)C(O)c1ccccc1)C2` (stereo partly specified), the fold change in experiment [1] (setting [14]) was 0.916 (inactive); in [1] (setting [15]) it was 1.3. For the same molecule, the figures for the cell count in [1] (setting [16]) and in [1] (setting [17]) were 8240 and 9000, respectively. Moreover, the z-score in [3] (setting [18]) was 0.652 (inactive); in experiment [3] (setting [19]), 0.375. Besides, the remaining NAD in experiment [5] was 10 nM (inactive). Moreover, in experiment [6], the luciferase signal is 40 AU (inactive).

As for `CCN(CC)CCNC(=O)c1ccc(NC(C)=O)cc1`, the fold change was 1.04 (inactive) and 0.905 (inactive) in experiment [1] (setting [14]); 1.99 and 4.44 in experiment [1] (setting [15]). The cell count in experiment [1] (setting [16]) is 10300 and 12600; in experiment [1] (setting [17]), 9910 and 14000. In [2], the molecule was called inactive. Moreover, in experiment [5], the remaining NAD was 10 nM (inactive). The luciferase signal in experiment [6] was 32 AU (inactive). In addition, in experiment [4], the z-score is 0.34 (inactive).

Take `CCCCCCCC/C=C\CCCCCCCC(=O)NCc1ccc(O)c(OC)c1`: the fold change in [1] (setting [14]) is 1.07 (inactive) and 0.928 (inactive) and 0.945 (inactive); in experiment [1] (setting [15]), 0.981 and 1.03 and 0.614. In addition, the cell count in experiment [1] (setting [16]) is 10500 and 5740 and 9140; in experiment [1] (setting [17]), 9800 and 6180 and 9670. In addition, in experiment [2], the call was inactive. Besides, in experiment [4], the z-score was -1.29 (inactive) and -1.24 (inactive).

`C[N+]1(CCCCC[N+]2(C)CCCC2)CCCC1`: the fold change in [1] (setting [14]) is 1.07 (inactive) and 0.91 (inactive); in experiment [1] (setting [15]), 0.597 and 1.28. Further, the cell count in experiment [1] (setting [16]) was 10400 and 8690; in experiment [1] (setting [17]), 9650 and 9550. In [2], the molecule was classed as inactive. Further, the values for the z-score in experiment [3] (setting [18]), in experiment [3] (setting [19]) and in experiment [4] were 0.607 (inactive), 0.539 and 0.235 (inactive), respectively. Further, the luciferase signal in experiment [6] was 108 AU (inactive).

Turning to `C=CCSCC1Nc2cc(Cl)c(S(N)(=O)=O)cc2S(=O)(=O)N1` (stereo unspecified), the fold change in experiment [1] (setting [14]) is 0.925 (inactive) and 0.942 (inactive); in experiment [1] (setting [15]), 0.973 and 1.58. The cell count was 8690 and 12000 in [1] (setting [16]); 9400 and 12700 in experiment [1] (setting [17]). For the same molecule, the results for the z-score in [3] (setting [18]) and in [3] (setting [19]) were -0.333 (inactive) and -0.472, respectively. Besides, in experiment [5], the remaining NAD was 10 nM (inactive). Besides, the luciferase signal in experiment [6] is 40 AU (inactive).

In the case of `NC(Cc1ccc(Cl)cc1)C(=O)O` (stereo unspecified), the fold change in experiment [1] (setting [14]) was 0.993 (inactive); in [1] (setting [15]), 1.95. The cell count in experiment [1] (setting [16]) and in experiment [1] (setting [17]) was 10900 throughout. For the same molecule, the call in [2] was inactive. Further, the remaining NAD in experiment [5] was 10 nM (inactive). In [4], the z-score was 0.25 (inactive).

For the molecule `O=C(O)CCCCCCCC(=O)O`, the fold change in experiment [1] (setting [14]) is 0.959 (inactive) and 0.941 (inactive); in experiment [1] (setting [15]), 0.966 and 3.31. For the same molecule, the cell count in experiment [1] (setting [16]) is 9890 and 11100; in experiment [1] (setting [17]), 10300 and 11800. Moreover, the molecule was called inactive in experiment [2]. Further, the remaining NAD in experiment [5] is 10 nM (inactive). Also, the luciferase signal in experiment [6] is 24 AU (inactive). The z-score in [4] was 0.635 (inactive). The inhibition in experiment [7] (at 0.5 µM, stronger effect = higher value) was 14.6% (inactive); in [7] (measured here: combination with BGB IC20, at 0.005 µM), -16.4%; in [7] (measured here: combination with BGB IC40, at 0.005 µM), -8.17%; in [7] (setting [20]) it was 6.68%; in experiment [7] (measured here: combination with cisplatin, at 0.5 µM, stronger effect = higher value), 8.46%; in experiment [7] (measured here: combination with cisplatin, at 5 µM, stronger effect = higher value), -13.6%. Moreover, the inhibition in [8] (BGB combo, at 5 µM) was -29.2%; in experiment [8] (at 0.5 µM) it was -40.9% (inactive); in [8] (cisplatin combo, at 5 µM), -22.7%; in [8] (measured here: with BGB IC20 combination, at 0.5 µM), -45.6%; in experiment [8] (measured here: with cisplatin IC20 combination, at 0.5 µM), -37.4%; in experiment [8] (single agent, at 5 µM), -34.5%. For the same molecule, the inhibition in experiment [9] (BGB IC20 combo, at 0.005 µM) is -5.6%; in experiment [9] (BGB IC40 combo, at 0.005 µM) it was -44.6%; in experiment [9] (BGB IC40 combo, at 0.05 µM) it was -20.8%; in experiment [9] (at 0.5 µM), -26.1% (inactive); in experiment [9] (cisplatin combo, at 0.05 µM) it was -24.1%; in [9] (cisplatin combo, at 0.5 µM), -19.2%. For the same molecule, the inhibition in experiment [9] (cisplatin combo, at 5 µM) was -29.2%; in experiment [9] (measured here: 5 uM single agent, at 5 µM), -20.6%; in [10] (at 0.5 µM), -28.5% (inactive); in experiment [10] (setting [20]) it was -23.1%; in [10] (measured here: combination with cisplatin, at 0.5 µM) it was -37.2%; in experiment [10] (measured here: combination with cisplatin, at 5 µM), -71.3%. For the same molecule, the inhibition in experiment [11] (at 0.5 µM) is -17.1% (inactive); in experiment [11] (measured here: with BGB IC20, at 0.5 µM), -39.9%; in experiment [11] (measured here: with BGB IC20, at 5 µM) it was -68.2%; in experiment [11] (measured here: with cisplatin IC20, at 0.5 µM), -8.83%; in [11] (measured here: with cisplatin IC20, at 5 µM) it was 0.863%; in experiment [11] (single agent, at 5 µM), -30.9%. Also, the inhibition in [12] (at 0.5 µM) is -76.3% (inactive); in experiment [12] (measured here: combination with BGB at IC20, at 0.5 µM) it was -57.7%; in [12] (measured here: combination with cisplatin at IC20, at 0.5 µM), -93.4%; in experiment [13] (at 0.5 µM), -14.1% (inactive); in experiment [13] (measured here: combo with BGB at IC20, at 0.5 µM), -13.8%; in experiment [13] (measured here: combo with cisplatin at IC20, at 0.5 µM) it was -19.9%.
